Experimental findings from PubChem BioAssay AID925 (National Center for Advancing Translational Sciences (NCATS), 2007) are described below.

“And” between values parts separate entries of the source, which are not always exact repeats. Equal values may be shown once. In all, about 65,000 compounds went through this assay and about 40 (0.06%) were called active. Entries that show only a call come without a potency. The sample holds actives, similar compounds and a random draw of the others, so the mix is not that of the screen. Values without a mark were called inactive. Calls come from the whole dose curve; as a rule, active = well fitted activation curve with a large enough effect; inconclusive = small, poorly fitted or top-dose-only effect; inactive = flat fitted curve, though single readings scatter.
Potency is the fitted concentration of half-maximal effect.

The assay in a line: qHTS Assay for Modulators of Hemoglobin Beta Chain Splicing. The following applies: HBB splicing reporter cell assay, EGFP reporter with mutant IVS2-654 intron; Potency: activation; series mostly up to 46.1 µM. An excerpt: NIH Chemical Genomics Center [NCGC]
NIH Molecular Libraries Screening Centers Network [MLSCN]
PI Name: Dr. Ryszard Kole
Modulation of Alternative Splicing as Therapy
Abnormal splicing is associated with a number of diseases, including cancer and genetic diseases such as cystic fibrosis, muscular dystrophy and beta-thalassemia. Alteration of disease associated splicing patterns provides a promising target for treatment. […] Mutations in the second intron of the beta-globin gene at positions are clinically relevant and cause mis-splicing which results in an out of frame gene product.
EGFP-654 and 705 HeLa Cells as screen system.
HeLa cell lines were stably transfected with a construct in which the EGFP (enhanced green fluorescent protein) cDNA was interrupted by the second intron of the beta-globin gene (IVS2-654). The ISV2 intron contains mutations which cause mis-splicing of EGFP and premature termination of EGFP which results in a nonfluorescent protein product. […] Expression of the transgene was driven by the CMV promoter. We concluded that a low molecular weight compound, which restored correct splicing of intron 2 would also generate functional EGFP protein, resulting in a fluorescent signal. Thus, the HeLa cells that express the EGFP-654 construct can be used for high throughput screening of a chemical library.
NCGC Assay Protocol Summary:
High Throughput Screening. Freshly thawed HeLa EGFP-654 cells were seeded in 5 ul of optimem media (Invitrogen) containing 2 % fetal calf serum (Hyclone) and 1x penicillin/streptomycin (Invitrogen) at a concentration of 500 cells per well in 1536-well plates. Cells were incubated overnight at 37C in 5% CO2. The next day, cells were treated with DMSO, 500 nM antisense ISV2 654 PNA control oligo, or library compound and allowed to grow at 37C in 5% CO2 for 2 days. The PNA oligo blocked the mutation site in the intron and allowed proper (wild type) splicing to occur, resulting in full length EGFP expression and also allowed for optimization of the assay parameters. Plates were read in the Acumen Explorer (TTP Labtech) using 488 nm laser excitation and 500-520 nm emission PMT filter in a 1 x […] capture mode. Fluorescnet Fluorescent objects ranging in size from […] were measured and the total peak GFP intensity for each well was used for data analysis.
Keywords: Thalassemia, beta-thalassemia, beta-globin, EGFP, ISV2 654, ISV2 705, SSO, PNA, antisense, splicing, MLSMR, MLSCN, NIH Roadmap, qHTS, NCGC
For orientation: In qHTS, concentration-response curves come from the screen itself.
In the case of `NC[C@@H]1O[C@H](O[C@@H]2[C@H](O[C@@H]3O[C@H](CO)[C@@H](COC[C@H]4O[C@@H](CN)[C@@H](O)[C@@H](O)[C@@H]4N)[C@@H]3O)[C@@H](O)[C@@H](N)C[C@H]2N)[C@@H](N)[C@H](O)[C@@H]1O`, the activation result was “inactive”.

Take `NCC(=O)[C@@H](O)[C@H](O)[C@H](O)CO`: the activation was 0.718% [at 9.22 µM, normalised to 500 nM splice-correcting PNA].

In the case of `CC(C)c1ccc2c([Si](C)(C)C)c3c(nc2c1)-c1cccc(=O)n1C3`, the activation result is “inactive”.

Regarding `CCNc1ncc2ncc(=O)n(CCc3ccccc3)c2n1`, the activation entry is “inactive”.

As for `O=C(O)/C(=C/c1c(C(=O)O)[nH]c2cc(Cl)cc(Cl)c12)c1ccccc1`, the activation result was “inactive”.

Regarding `COC(=O)C1(Cc2ccccc2)C=C2C(=C(C)C(=O)C2C)CN1` (centres undefined), the activation entry is “inactive”.

For the molecule `NC1(C(=O)OCc2ccccc2)CCCC1`, the activation was 1.82% [at 9.22 µM, normalised to 500 nM splice-correcting PNA].

On to `COc1ccc(NC(=O)N2CC3(CCN(C(=O)c4cccn4C)CC3)C2)cc1`, for which the activation entry is “inactive”.

As for `COc1ccc(COC(=O)N/N=C2/C[C@@H](O)[C@@H](O)[C@@H]3[C@@H]4C(=O)N([C@@H](C)c5ccccc5)C(=O)[C@H]4CC[C@@H]23)cc1`, the activation is 0.743% [at 9.22 µM, normalised to 500 nM splice-correcting PNA].

For the molecule `O=C(c1ccncc1)N1CCC2(CCN(Cc3cc(C(F)(F)F)cc(C(F)(F)F)c3)CC2)CC1`, the activation result was “inactive”.

In the case of `Nc1ccc2c3c(cccc13)C(=O)NC2=O`, the Potency is 31.6 µM (active).

Regarding `CC(C)(C)c1ccc(OC2C=CC(C#Cc3ccccc3)OC2CO)cc1` (centres undefined), the activation is -0.074% [at 9.22 µM, normalised to 500 nM splice-correcting PNA].

For the molecule `CC(=O)OCC(COC(C)=O)OC(C)=O`, the activation entry is “inactive”.

For the molecule `O=C(O)[C@@H](S)[C@H](S)C(=O)O`, the activation was -1.17% [at 9.22 µM, normalised to 500 nM splice-correcting PNA].

For the molecule `O=C(O)[C@H](CCc1ccccn1)c1ccccc1`, the activation is 1.34% [at 9.22 µM, normalised to 500 nM splice-correcting PNA].

`C=CC(=O)OCCOCCOCCOCCOC(=O)C=C`: the activation result was “inactive”.

Regarding `COc1ccc(-n2c(=O)c(-c3cn(C)c4ccccc34)nc3cnc(OC)nc32)cc1`, the activation entry was “inactive”.

Consider `CCOc1ccc(N=NS(=O)(=O)O)cc1`, for which the activation is 3.52% [at 9.22 µM, normalised to 500 nM splice-correcting PNA].

Regarding `N#CCCn1c(=O)c(-c2cc(F)cc(F)c2)nc2cnc(Oc3ccccc3)nc21`, the activation entry is “inactive”.

Turning to `CCn1ccnc1C[C@@H]1COc2ccccc2O1`, the activation entry is “inactive”.

For `COc1ccc(/C=C/NC(=O)Cc2ccc(OC)c(OC)c2)cc1`, the activation was 1.47% [at 9.22 µM, normalised to 500 nM splice-correcting PNA] and 0.37% [at 9.22 µM, normalised to 500 nM splice-correcting PNA].

Take `COCCn1c(=O)c(-c2ccccc2)nc2cnc(N3CCOCC3)nc21`: the activation entry is “inactive”.

On to `O=S(=O)(c1ccccc1)N1CCC2(CC1)CN(Cc1nccs1)C2`, for which the activation entry is “inactive”.

Take `Cc1cnc(CNc2nc(-c3cccnc3)nc3ccccc23)cn1`: the activation entry is “inactive”.

In the case of `Brc1cc(Br)c(Oc2cc(Br)c(Br)cc2Br)cc1Br`, the activation result is “inactive”.

Take `CC(=O)OCC1OC(C#CCCCc2ccccc2)C=CC1OC(C)=O` (centres undefined): the activation is -0.748% [at 9.22 µM, normalised to 500 nM splice-correcting PNA] and 1.62% [at 9.22 µM, normalised to 500 nM splice-correcting PNA].

Consider `N#Cc1cccc(-c2ccc3ncnc(NCc4cccs4)c3c2)c1`, for which the activation entry was “inactive”.

For the molecule `C[C@@H]1O[C@@H](O[C@@H]2[C@@H](O)[C@H](OCCc3ccc(O)c(O)c3)O[C@H](CO[C@@H]3O[C@H](CO)[C@@H](O)[C@H](O)[C@H]3O)[C@H]2OC(=O)/C=C/c2ccc(O)c(O)c2)[C@H](O)[C@H](O)[C@H]1O`, the activation result was “inactive”.

Consider `O=c1c(-c2ccc(F)c(F)c2)nc2cncnc2n1-c1ccccc1`, for which the activation entry was “inactive”.

As to `CCCC[C@@H]1C[C@H]1C(NC(=O)c1ccc(-c2ccccc2)cc1)c1ccc(-c2ccccc2)cc1` (some centres undefined), the activation result is “inactive”.

In the case of `CC(C)(C)[Si](OCC[C@@H]1C[C@@]1(C)[C@@H](NP(=O)(c1ccccc1)c1ccccc1)c1ccccc1)(c1ccccc1)c1ccccc1`, the activation result is “inactive”.

Regarding `Clc1ccc(C(c2ccc(Cl)cc2)n2cc[n+](C[C@@H](OCc3ccc(Cl)cc3Cl)c3ccc(Cl)cc3Cl)c2)cc1`, the activation result was “inactive”.

As for `O=c1c(-c2cccs2)nc2cnc(Oc3ccccc3)nc2n1-c1ccccc1`, the activation result was “inactive”.

On to `CN(C)C(=O)/N=N\C(=O)N(C)C`, for which the activation result was “inactive”.

Regarding `COc1ccc(Br)c2c1C[C@H](C(=O)O)CC2`, the activation is 3.18% [at 9.22 µM, normalised to 500 nM splice-correcting PNA].

Turning to `COc1ccc(/C=C/NC(=O)c2ccc(OC)cc2)cc1`, the activation is 0.0031% [at 9.22 µM, normalised to 500 nM splice-correcting PNA].

Take `N#Cc1ccccc1-c1ccc2ncnc(NCc3cccnc3)c2c1`: the activation entry was “inactive”.

Consider `CN1[C@H]2CC(OC(=O)[C@@H](CO)c3ccccc3)C[C@H]1[C@H]1O[C@H]12` (some centres undefined), for which the activation result is “inactive”.

Turning to `BrC1C(Br)C(Br)C(Br)C(Br)C1Br` (centres undefined), the activation result is “inactive”.

As for `O=C(c1ccc([N+](=O)[O-])cc1)[C@@H](Br)[C@@H](Br)c1ccnc2ccccc12`, the activation is 0.675% [at 9.22 µM, normalised to 500 nM splice-correcting PNA].

As to `Nc1ccccc1N`, the activation result was “inactive”.

As to `CC(=O)CC(C)C`, the activation entry was “inactive”.

Take `CCC[C@@H]1C[C@@]1(CCC)C(NS(=O)(=O)c1cccc2cccnc12)c1ccc(Cl)cc1` (some centres undefined): the activation entry was “inactive”.

`CC(C)CN1CCc2nc(-c3ccccc3)c3c(c2C1)COC(C)C3` (centres undefined): the activation is 2% [at 9.22 µM, normalised to 500 nM splice-correcting PNA].

In the case of `O=C(c1csnn1)N1CCC[C@@]2(CCN(Cc3nccs3)C2)C1`, the activation result is “inactive”.

Consider `COc1ccc(NC(=O)N2CC3(CCN(C(C)=O)CC3)C2)cc1`, for which the activation entry was “inactive”.

`Cc1ccccc1-c1nc(N(C)Cc2ccco2)c2ccccc2n1`: the activation entry is “inactive”.

As for `COc1ccccc1-c1cc(NCc2cccs2)ncn1`, the activation result was “inactive”.

In the case of `Oc1c(Br)cc(CN(Cc2cc(Br)c(O)c(Br)c2)C2CCCCC2)cc1Br`, the activation is 1.47% [at 9.22 µM, normalised to 500 nM splice-correcting PNA].

Turning to `CN(C)CCCn1c2ccccc2c2cnccc21`, the activation was 4.04% [at 9.22 µM, normalised to 500 nM splice-correcting PNA].

With `CCCCCCN(C(=O)CCCCCN1C(=O)NC(c2ccc(C(F)(F)F)cc2)C(C(=O)OCc2ccccc2)=C1C)C(C(=O)NCCCC)c1ccc(OCC(=O)OC)c(C(=O)OC)c1` (centres undefined), the activation result was “inactive”.

Regarding `CCCC[C@@H]1C[C@H]1C(NC(=O)c1ccco1)c1ccc(C(=O)OC)cc1` (some centres undefined), the activation entry was “inactive”.

Consider `COc1ccc(CNc2ncncc2-c2ccccc2OC)c(OC)c1`, for which the activation entry is “inactive”.

In the case of `COc1ccc2[nH]cc(CCNc3nc(-c4cccc(NS(C)(=O)=O)c4)nc4ccccc34)c2c1`, the activation result was “inactive”.

Consider `C/C(CCN1CCc2nc(-c3ccccc3)c(-c3ccccc3)cc2C1)=N\O[C@@H](C)c1cn([C@@H]2COC[C@@H]2O)nn1`, for which the activation was -1.08% [at 9.22 µM, normalised to 500 nM splice-correcting PNA].

Regarding `COC(=O)c1ccc(C(NC(=O)OCc2ccccc2)/C(C)=C/[C@@H](C)C(=O)NCc2cc(C)on2)cc1` (some centres undefined), the activation result is “inactive”.

For `C=CCOC(=O)c1ccccc1C(=O)OCC=C`, the activation entry was “inactive”.

For `O=Cc1c(Cl)cccc1Cl`, the activation result was “inactive”.

Turning to `COc1cccc(Cn2c(=O)c(CCc3ccccc3)nc3cnc(N(C)C)nc32)c1`, the activation entry is “inactive”.

Consider `CCNc1ncc2nc(CCc3ccccc3)c(=O)n(-c3ccc(OC)cc3)c2n1`, for which the activation entry is “inactive”.

On to `COc1ccc(OC)c([C@H](O)CNC(=O)CN)c1`, for which the activation result is “inactive”.

With `O=C1OCCC=C1[C@@H](O)CCc1ccccc1`, the activation was 3.64% [at 9.22 µM, normalised to 500 nM splice-correcting PNA].

In the case of `COC(=O)[C@@]1(Cc2ccc(F)cc2)[C@H]2c3cc(C(=O)N4CCCC4)n(Cc4ccc(OC(F)(F)F)cc4)c3C[C@H]2CN1C(=O)c1ccccc1`, the activation entry is “inactive”.

Take `COc1ccc(-c2nc3cnc(OC)nc3n(Cc3ccc(F)cc3)c2=O)cc1`: the activation entry is “inactive”.

For the molecule `COc1ccccc1-c1nc(N2CCN(C)CC2)c2ccccc2n1`, the activation result is “inactive”.

In the case of `O=C(O)[C@@H]1[C@@H](C(=O)O)[C@]23C[C@@]2(C(=O)O)[C@]2(C(=O)O)CCC3=C3CCCC312`, the activation was 0.251% [at 9.22 µM, normalised to 500 nM splice-correcting PNA].

Turning to `CCON=C1C(C)(C)C(C)(C)C(C)(C)C1(C)C`, the activation was 1.16% [at 9.22 µM, normalised to 500 nM splice-correcting PNA].

Turning to `O=C(O)[C@@H](O)Cc1ccccn1`, the activation was 2.62% [at 9.22 µM, normalised to 500 nM splice-correcting PNA].

For the molecule `CCCCCCc1ccc(O)cc1O`, the activation result was “inactive”.

Regarding `CO[C@H]1COC(=O)[C@@H](C)NC(=O)C/C=C\[C@@H](C)[C@H](OC)COC(=O)C/C=C\[C@@H]1C`, the activation is 0.0576% [at 9.22 µM, normalised to 500 nM splice-correcting PNA].

`O=C1C(c2[nH]c3ccccc3c2O)=Nc2ccccc21`: the activation result was “inactive”.

Turning to `COC(=O)[C@@]1(Cc2ccccc2)[C@H]2c3cc(C(=O)N(C)C)n(CCSCCO)c3C[C@H]2CN1C(=O)c1ccccc1`, the activation entry is “inactive”.

On to `O=C(c1cccc(F)c1)N1CCC2(CCCN(Cc3ccncc3)C2)CC1`, for which the activation entry is “inactive”.

Consider `O=C1C[C@@H](O)[C@@H](O)[C@H]2[C@@H]3C(=O)N(Cc4ccc5c(c4)OCO5)C(=O)[C@@H]3CC[C@H]12`, for which the activation is 3.01% [at 9.22 µM, normalised to 500 nM splice-correcting PNA] and 2.86% [at 9.22 µM, normalised to 500 nM splice-correcting PNA].
